The source of these data is PubChem BioAssay (Tox21).

Records with an inconclusive call do not appear. Entries that show only a call come without a potency. Calls of active or inactive are those of the source. The call rests on the fitted dose curve.
Potency means the concentration at half of the fitted maximal effect.

This test is described as follows: qHTS assay for small molecules that induce genotoxicity in human embryonic kidney cells expressing luciferase-tagged ATAD5 - cell viability (AID 651634). Further: nearly all actives have a fitted effect of over 25% in size. Particulars: HEK293T ATAD5-luc cells viability, CellTiter-Fluor, 15.5 h; series mostly up to 83.3 µM. From the text:
National Center for Advancing Translational Sciences [NCATS]
NIH Chemical Genomics Center [NCGC]
U.S. Environmental Protection Agency [EPA]
National Institutes of Environmental Health Sciences [NIEHS]
National Toxicology Program [NTP]
U.S. Food and Drug Administration [FDA]
Enhanced Level of Genome Instability Gene 1 (ELG1; human ATAD5) protein levels increase in response to various types of DNA damage. Using a luciferase reporter-gene tagged with ElG1, a cell-based assay [developed by Kyungjae Myung, NHGRI, NIH] was used to measure the induction of ATAD5 in human embryonic kidney cells (HEK293T). So, increase in luciferase activity can be used to identify the compounds that cause genetic stress. In addition to genotoxicity, these cells were also used to test for cytotoxicity by measuring the protease activity within live cells.
Tox21 Assay Protocol Summary:
For cytotoxicity screening, 2,000 cells in 5 uL/well were dispensed into white, solid-bottom 1536-well plates using a Multidrop Combi (Thermo Scientific) dispenser. Following transfer of 23 nL compound or DMSO vehicle by a pin tool, the plates were incubated 15.5 hr at 37C and 5% CO2. 1 ul CellTiter-Fluor reagent (Promega, Madison, WI) was then added to each plate and following 30 min incubation at 37C, fluorescence intensity was quantified on a ViewLux CCD-based plate reader.
A general note: qHTS replaces the single test concentration by a dilution series.
On to `CCOC(=O)C1=C(C)NC(C)=C(C(=O)OC)C1c1cccc(Cl)c1Cl` (stereo not given), for which the Potency result is “inactive”. The value for `O=C1c2ccccc2C(=O)C1(O)O` was “inactive”. `C[C@]12CC[C@@H]3c4ccc(O)cc4CC[C@H]3[C@@H]1CC[C@@H]2OC(=O)CCC1CCCC1`: the Potency result is “inactive”. With `COc1cc(C(=O)NC2CCN(C)CC2)ccc1Nc1ncc2c(n1)N(C1CCCC1)CC(F)(F)C(=O)N2C`, the Potency is 79.1 µM (active). The result for `CC(=O)OCC(=O)NCCCOc1cccc(CN2CCCCC2)c1` reads “inactive”. The result for `CC[N+](CC)(CCNC(=O)C(=O)NCC[N+](CC)(CC)Cc1ccccc1Cl)Cc1ccccc1Cl` reads “inactive”; that for `C=C1C[C@@]23CC[C@H]4[C@@](C)(CCC[C@@]4(C)C(=O)O[C@@H]4O[C@H](CO)[C@@H](O)[C@H](O)[C@H]4O)[C@@H]2CC[C@]1(O[C@@H]1O[C@H](CO)[C@@H](O)[C@H](O[C@@H]2O[C@H](CO)[C@@H](O)[C@H](O)[C@H]2O)[C@H]1O[C@@H]1O[C@H](CO)[C@@H](O)[C@H](O)[C@H]1O)C3`, “inactive”.

As to `CC(=O)Oc1ccc([N+](=O)[O-])cc1CCl`, the Potency was 30.6 µM (active). In the case of `CCC(C)(C)OC`, the Potency entry was “inactive”. The result for `CN1C(=O)c2ccccc2C1=O` reads “inactive”; that for `O=C1NC(=O)c2cc([N+](=O)[O-])ccc21`, “inactive”. On to `CCC(C)COC(C)=O` (stereo not given), for which the Potency result is “inactive”. Take `CN(C(=O)CN(CCO)CC(=O)N(C)C(C)(C)Cc1ccccc1)C(C)(C)Cc1ccccc1`: the Potency entry is “inactive”. Regarding `C=CC(C)(CCC=C(C)C)OC(=O)CC(C)C` (stereo not given), the Potency entry is “inactive”. The result for `Cc1ccccc1S` reads “inactive”; that for `C=C(C)C(=O)OCCCCCCCCCCCCC`, “inactive”; that for `Oc1cccc(Nc2ccccc2)c1`, “inactive”. The value for `CCC(OCCCOC)OC(C)=O` (stereo not given) was “inactive”; that for `COc1cc(N)c(Cl)cc1C(=O)NC1CCN(CCCOc2ccc(F)cc2)CC1OC` (stereo not given) was “inactive”; that for `C[C@@H](O)[C@H]1C(=O)N2C(C(=O)O)=C([C@H]3CCCO3)S[C@H]12` was “inactive”. The result for `CN1CC(=O)N2[C@H](c3ccc4c(c3)OCO4)c3[nH]c4ccccc4c3C[C@@H]2C1=O` reads “inactive”; that for `CC/C=C1/OC(=O)c2ccccc21`, “inactive”. As to `Nc1ncnc2c1ncn2[C@H]1CC[C@@H](CO)O1`, the Potency entry is “inactive”. The result for `CO[C@]1(NC(=O)CSC(F)F)C(=O)N2C(C(=O)O)=C(CSc3nnnn3CCO)CO[C@H]21` reads “inactive”; that for `O=c1[nH]c2ccc(Cl)cc2o1`, “inactive”; that for `Cc1ccccc1N=C(N)Nc1ccccc1C`, “inactive”. The result for `COc1ccccc1Oc1c(NS(=O)(=O)c2ccc(C(C)(C)C)cc2)nc(-c2ncccn2)nc1OCCO` reads “inactive”; that for `CC1(C)[C@@H](OC(=O)CCC(=O)O)CC[C@]2(C)[C@H]3C(=O)C=C4[C@@H]5C[C@@](C)(C(=O)O)CC[C@]5(C)CC[C@@]4(C)[C@]3(C)CC[C@@H]12`, “inactive”. Consider `O=C(Nc1cccc2c(=O)cc(-c3nn[nH]n3)oc12)c1ccc(OCCCCc2ccccc2)cc1`, for which the Potency entry is “inactive”. The result for `Cc1ccc2c(Br)cc(Br)c(O)c2n1` reads “inactive”. The value for `Brc1cc2ccccc2c2ccccc12` was “inactive”. Consider `O=C(O)CCC(=O)C(=O)O`, for which the Potency result is “inactive”.

In the case of `O=C1c2ccccc2C(=O)N1CCc1noc(-c2ccc(CN3CCCCCC3)s2)n1`, the Potency entry is “inactive”. The value for `C/C=C\C/C=C/CCCCCCCCOC(C)=O` was “inactive”; that for `Cc1ccc(C(C)(C)O)cc1` was “inactive”; that for `OC[C@H]1O[C@@H](n2cnc3c(=S)nc[nH]c32)[C@H](O)[C@@H]1O` was “inactive”. The value for `CC1=C(CC=O)C(C)(C)CCC1` was “inactive”; that for `Cc1cc(C)cc(N)c1` was “inactive”; that for `Cc1cc(=O)c2c(O)c3c(O)cc(=O)c4c3c3c(cc(O)c1c23)C(C)(C)C=4O` was 2.66 µM (active).

With `CCCCOc1ccc(OCCCN2CCOCC2)cc1`, the Potency result is “inactive”.
